The values that follow come from PubChem BioAssay AID1626 (SRMLSC, 2009).

About 2,000 (0.91%) of roughly 220,000 compounds were called active. Inconclusive results (about 2%) are left out. Not all results are given here. Entries with a potency or affinity are not part of this list. A number with no mark means an inactive call. Rule as the data show it: inconclusive = inhibition above about 80% without an active follow-up result; inactive = below that; test concentration not stated here.

The assay can be described thus: M. tuberculosis H37Rv growth inhibitors, H37Rv strain (AID 1626).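 Also: bacteria incubated seven days before Alamar blue readout; 0% = bacteria only wells and 100% = bacteria with antibiotic wells.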 As to conditions: stronger effect = higher value, concentration not given here.
For the compound `CCN1C(=O)N[C@@H](c2ccccc2)[C@@H](C(=O)OC)[C@H]1C`, the inhibition was -12.7%.

As for `CC(=O)OCCNc1nc(-c2ccccc2)nc2ccccc12`, the inhibition was -5.25%.

Turning to `CCCN(Cc1ccccc1)C(=S)Nc1cccc(C)c1C`, the inhibition was 3.47%.

Take `CCC(C)C(=O)Nc1cccc(SC)c1` (configuration not stated): the inhibition is 0.86%.

Take `COc1cc2[nH]c(=S)nc(NC3CCCC3)c2cc1OC`: the inhibition is 0.6%.

Consider `CCN(CC)NC(=O)Nc1ccccc1`, for which the inhibition is -12%.

On to `CCOc1ccc(NC(=O)CSc2nnc(Cc3cccn3C)n2-c2ccc(F)cc2)cc1`, for which the inhibition was -6.5%.

Take `Nc1ncnc2c1ncn2C1OC(CO)C(O)C1O` (configuration not stated): the inhibition is -1.34%.

In the case of `Nc1ncnc2c1ncn2[C@@H]1O[C@H](CO)[C@@H](O)[C@@H]1O`, the inhibition was -0.73%.

With `Nc1nc(F)nc2c1ncn2[C@@H]1O[C@H](CO)[C@@H](O)[C@@H]1O`, the inhibition was 72.3%.

For the compound `Nc1ncnc2c1ncn2[C@@H]1O[C@H](CO)[C@@H](O)[C@H]1O`, the inhibition was -2.69%.

`CC(=O)Oc1ccc(N2C(=O)C3C(C2=O)C(C(=O)c2ccc(Cl)cc2)N2CCCC32)cc1` (configuration not stated): the inhibition was -5.33%.

Consider `CCOC(=O)/C=C1\SCC(=O)N1CC(=O)NC12CC3CC(CC(C3)C1)C2`, for which the inhibition was 6.97%.

With `CN(C)/C=C1\C(=O)N(c2ccc(Cl)cc2)CS1(=O)=O`, the inhibition is -3.16%.

For the compound `CC1CCN(c2c(NCC3CCC(C(=O)N4CCCC(C)C4)CC3)c(=O)c2=O)CC1` (configuration not stated), the inhibition is -5.27%.

`O=C(NCc1ccc(Cl)cc1)C1CCC(CNc2c(N3CCCCC3)c(=O)c2=O)CC1` (configuration not stated): the inhibition is 5.8%.

As for `O=C(C1CCC(CNc2c(N3CCCCC3)c(=O)c2=O)CC1)N1CCCC1` (configuration not stated), the inhibition is -3.71%.

For `CC1CCN(c2c(NCC3CCC(C(=O)NCCc4ccc(Cl)cc4)CC3)c(=O)c2=O)CC1` (configuration not stated), the inhibition was 11.6%.

For `CCNC(=O)CC1C(=O)N(CC)C(=S)N1NC(=O)c1ccccc1` (configuration not stated), the inhibition was -3.85%.

`CCCCOc1ccc(C(NC(=O)OCC)NC(=O)OCC)cc1`: the inhibition is 5.59%.

For `CC(C)OC(=O)CN1C(=O)C(C)(C)Oc2ccc(C(=O)NC3CC3)cc21`, the inhibition is -5.84%.

For the compound `Cc1cc(C(=O)CCl)c(C)n1CCc1ccccc1`, the inhibition was 66.4%.

On to `Cc1cc(C(=O)CSc2ncccn2)c(C)n1Cc1ccco1`, for which the inhibition is 6.3%.

Regarding `Cc1cc(C(=O)C(C)Cl)c(C)n1Cc1ccco1` (configuration not stated), the inhibition is 0.64%.

Regarding `Cc1cc(C(=O)COc2ccccc2C(N)=O)c(C)n1CC1CCCO1` (configuration not stated), the inhibition was 1.33%.

For `COC(=O)c1ccc(-n2c(C)cc(C(=O)CCl)c2C)cc1`, the inhibition is 53.5%.

As for `Cc1cc(C(=O)COc2ccccc2C(N)=O)c(C)n1C`, the inhibition is 0.29%.

Take `COc1ccc(C(=O)c2ccc(OC)cc2OC)cc1`: the inhibition is 0.13%.

In the case of `Cc1ccc(N=CC=C2OC(C)(C)C(C)(C)O2)c(C)c1`, the inhibition was -2.12%.

For `CC(=O)C1=C(O)C(=O)N(CCc2c[nH]c3ccccc23)C1c1cccc(O)c1` (configuration not stated), the inhibition is 1.15%.

On to `CC(C)=CC(=O)Nc1ccc2c(c1)OCO2`, for which the inhibition is -4.24%.

For the compound `CS(=O)(=O)N(CC(=O)Nc1cccc([N+](=O)[O-])c1)c1ccccc1`, the inhibition is -4.25%.

For the compound `Cn1c(=O)n(Cc2ccccc2)c2ccccc21`, the inhibition was -7.14%.

With `NNc1nc2c(F)cccc2s1`, the inhibition is 8.41%.

As for `COc1cccc2sc(Nc3nnc(-c4ccccc4Cl)o3)nc12`, the inhibition was 52.8%.

On to `Fc1cccc2sc(Nc3nc4c(F)cccc4s3)nc12`, for which the inhibition was 43%.

Take `COc1ccc(-c2nnc(Nc3nc4c(OC)cccc4s3)o2)c(OC)c1`: the inhibition was 3.73%.

As for `COc1ccccc1-c1nnc(Nc2nc3c(OC)cccc3s2)o1`, the inhibition was 8.74%.

`COc1cccc2sc(Nc3nnc(-c4cccs4)o3)nc12`: the inhibition is -3.65%.

Take `O=C(COC(=O)c1cccc2ccccc12)NCC1CCCO1` (configuration not stated): the inhibition is -2.85%.

Consider `CCn1cc(C2C3=C(CC(C)(C)CC3=O)N(c3ccccc3)C3=C2C(=O)CC(C)(C)C3)c(C)n1`, for which the inhibition was -3.23%.

For the compound `CCC1=C(OC(=O)N(CC)CC)N2C(=O)OC(=NCCOC)[C@]2(Cc2ccccc2)[C@H]2C1=CC[C@H]1C(=O)NC(=O)[C@H]12`, the inhibition is 10.1%.

`O=C(NC1CCCCC1)c1nn2c(C(F)(F)F)cc(-c3ccco3)nc2c1Br`: the inhibition is 1.53%.

As for `COCCn1c(SCC(=O)Nc2ccccc2OC)nc2c(oc3ccccc32)c1=O`, the inhibition is 3.65%.

Regarding `COc1ccc(SCCC(=O)NCc2ccncc2)cc1`, the inhibition was -7.49%.

In the case of `Cc1cccc(N2CCN(C(=O)c3cccc(N4C(=O)C5CC=CC(C)C5C4=O)c3)CC2)c1C` (configuration not stated), the inhibition was -7%.

As to `COc1ccc(C2C(C(=O)Nc3ccc(F)cc3)=C(C)Nc3nc(CCCO)nn32)cc1` (configuration not stated), the inhibition is -9.75%.

With `Nc1ccc2c(c1)CC(=O)c1ccccc1S2`, the inhibition is 9.71%.

Take `Nc1ccc2c(c1)CCC2=O`: the inhibition is -8.13%.

Consider `O=C1c2ccccc2-c2nnc(-c3ccccc3)cc21`, for which the inhibition was -2.39%.

For the compound `CCc1ccc2c(c1)C(=O)c1ccccc1C2=O`, the inhibition is 7.07%.

Take `Cc1ccc(-c2ccc3c(c2)S(=O)(=O)c2ccccc2C3=O)cc1`: the inhibition was -4.26%.

With `CC(C)(C)c1ccc2c(c1)C(=O)c1ccccc1C2=O`, the inhibition is 7.48%.

For `O=C(OCC(=O)N1CCN(C(=O)c2ccco2)CC1)c1cccc(S(=O)(=O)N2CCc3ccccc32)c1`, the inhibition was 2.78%.

Take `CC(C)C(=O)N1CCN(c2ccc([N+](=O)[O-])cc2Cl)CC1`: the inhibition is 0.58%.

As to `COc1ccc(/C=N/NC(=O)C(C)n2nnc3ccccc32)cc1OC` (configuration not stated), the inhibition is -3.28%.

Consider `C=CCN1C(=O)C(Cc2ccc(OC)cc2)S/C1=N\N=C\c1cccs1` (configuration not stated), for which the inhibition was -5.41%.

On to `COc1ccc(OC)c(C(=O)c2ccc(C(=O)N3CCCCC3)cc2)c1`, for which the inhibition is -2.08%.

`Cc1cccc2c1NC(=O)/C2=C\C(=O)c1cccs1`: the inhibition was 12.6%.

In the case of `O=C(/C=C1\C(=O)Nc2ccccc21)/C=C1\C(=O)Nc2ccccc21`, the inhibition is 9.02%.

As to `CCc1ccc2c(c1)C(O)(CC(=O)c1cccs1)C(=O)N2` (configuration not stated), the inhibition is 3.05%.

On to `Cc1cc(Br)c2c(c1)/C(=C/C(=O)c1cccs1)C(=O)N2`, for which the inhibition was 79.9%.

As usually defined, the inhibition is the change of the read-out against control, counted positive when it falls.
